Hits are enriched below; roughly 1.3% of the tested compounds scored in any of these assays.
PGC1a acetyl inh: lowers PGC1a acetylation signal in U2OS cells; AlphaScreen anti-acetyl-lysine; with virally co-expressed GCN5 acetyltransferase; AID 651687; actives 0.17% (n = 350,000); inhibition, % at 15.6 µM;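 active = every replicate shows inhibition of at least 40%; inconclusive = mean inhibition at least 40% but some replicate below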
Statin myotox sup: protects C2C12 myotubes from simvastatin toxicity; rescue of ATP level, % at 7.49 µM; ATP luminescence, 48 h; scaled: DMSO 0, geranylgeraniol control 100; actives 0.78% (n = 330,000);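 active = mean ATP rescue above about 67%, or every replicate alone reaching that limit, limit read from the data, passing the limit was not always enough; inconclusive = no clear call, values can overlap the other calls; inactive = mean under the limit and some replicate under it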;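 also: myotubes were challenged with 10 µM simvastatin during compound exposure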
HIF activator: HIF pathway transcriptional activation | U2OS HRE-luciferase reporter, luminescence; normalized: DMSO 0%, desferrioxamine 100% | activation, % at 7.5 µM (by protocol) | actives 0.32% (n = 300,000);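 active = mean activation of at least 10% of the iron chelator positive control signal, with at least half of replicates also reaching 10%; inconclusive = mean and replicate majority disagree about reaching 10%; inactive = mean and most replicates under 10%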
AI-2 QS mod: modulators of Vibrio harveyi AI-2 quorum sensing system. Vibrio harveyi JMH597 AI-2 luminescence/OD600 ratio, 9 h; stronger effect = lower value; strain lacks LuxN and CqsS sensors; 0 = neutral-control median. activity change, % at 7.5 µM. actives 0.4% (n = 300,000). AID 2094; in the data active = activity change below about -75%, passing the limit was not always enough; inconclusive = no clear call, values can overlap the other calls;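 also: luminescence divided by OD600 gain over 9 h not by final OD600 alone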
Rce1 inhib: yeast Ras-converting enzyme inhibition | Q03530 | calls only | yeast membranes, quenched prenylated peptide cleavage fluorescence | actives 0.27% (n = 290,000) | AID 2563;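 active = fall in fluorescence gain of 50% or more versus controls, with final raw signal at or below 3038400; inconclusive = same 50% fall but final raw signal above 3038400; inactive = fall in fluorescence gain under 50%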
Target sequence (Q03530 whole entry, looked up): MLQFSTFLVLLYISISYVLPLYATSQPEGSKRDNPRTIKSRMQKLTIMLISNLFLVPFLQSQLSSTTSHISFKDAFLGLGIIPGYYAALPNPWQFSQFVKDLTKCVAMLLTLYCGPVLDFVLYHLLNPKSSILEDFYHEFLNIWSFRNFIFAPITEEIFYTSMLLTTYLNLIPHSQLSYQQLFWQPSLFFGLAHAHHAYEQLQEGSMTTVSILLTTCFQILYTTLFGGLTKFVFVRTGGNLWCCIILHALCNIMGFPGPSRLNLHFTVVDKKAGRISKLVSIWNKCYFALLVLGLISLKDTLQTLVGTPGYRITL
Hits are given with their value; i = inactive; ? = inconclusive; nt = no result given; + = active, no number.

SMILES	PGC1a acetyl inh	Statin myotox sup	HIF activator	AI-2 QS mod	Rce1 inhib
Cc1cccc(NC(=O)C2CCCN(S(=O)(=O)c3cccc4nsnc34)C2)n1 (configuration not stated)	i	108	i	i	i
C[C@@H]1CN([C@H](C)CO)C(=O)c2cc(NC(=O)Nc3cccc4ccccc34)ccc2O[C@H]1CN(C)Cc1ccc(C(=O)Nc2ccccc2N)cc1	i	i	nt	nt	nt
CC(C)CC#Cc1ccc2c(c1)O[C@@H](CN(C)Cc1ccc(F)cc1)[C@H](C)CN([C@@H](C)CO)S2(=O)=O	i	i	nt	nt	nt
CCC(C)c1cc(S(=O)(=O)N2CCOCC2)ccc1OC (configuration not stated)	i	82.4	nt	nt	nt
Cc1ccc(S(=O)(=O)N2CCOC23CCN(C(=O)c2cc(Cl)ccc2Cl)CC3)cc1	nt	i	70	i	i
COc1ccc2c3c(n(C)c2c1)[C@@H](CO)N(C(=O)c1cnccn1)CC31CCN(C)CC1	i	nt	nt	nt	nt
CC(C)CC#Cc1cnc2c(c1)C(=O)N([C@H](C)CO)C[C@H](C)[C@@H](CN(C)C(=O)Cc1ccccc1)O2	i	77	nt	nt	nt
CCCCC(=O)NC(c1ccc(Cl)cc1Cl)c1ccc2cccnc2c1O (configuration not stated)	nt	i	28	i	i
C=CCn1c(COc2ccc(Cl)cc2)nnc1SCC(=O)c1c(N)n(C)c(=O)n(C)c1=O	i	101	i	i	i
CCCC(=O)Nc1ccc2c(c1)C(=O)N(C)C[C@H](OC)[C@@H](C)CN(C(=O)c1ccncc1)[C@@H](C)CO2	i	i	nt	nt	nt
CCCC(=O)Nc1ccc2c(c1)C(=O)N(C)C[C@@H](OC)[C@@H](C)CN(Cc1ccccc1)[C@@H](C)CO2	i	i	nt	nt	nt
Cc1ccc2[nH]c(C)c(CC(=O)O)c2c1	i	i	i	i	i
CCCCCCCCNC(C)C(O)c1ccc(SC(C)C)cc1 (configuration not stated)	nt	i	i	i	+
CCOc1ccc(S(=O)(=O)NN)cc1	i	96.1	i	i	i
COc1cc2c(cc1OC)C(c1cc(OC)c(OC)c(OC)c1)NCC2 (configuration not stated)	i	113	i	i	i
O=S(=O)(c1ccc2[nH]ccc2c1)N1CCCCCC1	68	i	i	i	i
O=C(c1cnccn1)N1CC(=O)N2[C@H](CO)[C@@H](c3ccc(C#CC4CCCCC4)cc3)[C@H]2C1	i	nt	nt	nt	nt
O=C(c1ccc(F)cc1)N1CC(=O)N2[C@@H](CO)[C@@H](c3ccc(C#CC4CCCC4)cc3)[C@@H]2C1	i	nt	nt	nt	nt
Cc1oc2c(CN3CCOCC3)c(O)ccc2c(=O)c1-c1ccccc1	i	i	i	i	+
CCOc1cccc(/C=N/Nc2ccc(S(=O)(=O)N(CC)CC)cn2)c1O	nt	nt	9.8	i	i
COc1ccc(CN(C)C[C@@H]2Oc3ccc(NS(=O)(=O)c4ccc(OC)cc4)cc3CC(=O)N([C@H](C)CO)C[C@@H]2C)cc1	i	i	nt	nt	nt
O=C(c1cnccn1)N1CC(=O)N2[C@H](CO)[C@H](c3ccc(C#CCC4CCCC4)cc3)[C@@H]2C1	i	nt	nt	nt	nt
COc1ccccc1-c1coc2c(CN3CCN(CCO)CC3)c(O)ccc2c1=O	i	i	i	i	i
COc1ccc(C(NC(=O)C(C)C)c2ccc3cccnc3c2O)cc1 (configuration not stated)	i	nt	121	i	i
C[C@H]1CN([C@@H](C)CO)S(=O)(=O)c2ccc(C#CC3CCCCC3)cc2O[C@@H]1CN(C)Cc1cccnc1	64	i	nt	nt	nt
SMILES	PGC1a acetyl inh	Statin myotox sup	HIF activator	AI-2 QS mod	Rce1 inhib
O=C(N[C@H]1C=C[C@@H](CC(=O)N2CCCCC2)O[C@H]1CO)c1ccc2c(c1)OCO2	i	i	nt	nt	nt
NS(=O)(=O)c1ccc(CCNCC(=O)NC2CC2)cc1	i	i	i	i	i
C[C@@H]1CN([C@@H](C)CO)C(=O)Cc2cc(NC(=O)Nc3cccc4ccccc34)ccc2O[C@@H]1CN(C)Cc1ccc(C(=O)Nc2ccccc2N)cc1	i	nt	nt	nt	nt
O=C(O)c1ccc2cccc(O)c2n1	i	nt	40.3	i	i
Cc1nc(Nc2cccc(Cl)c2)c2oc3ccccc3c2n1	i	i	i	i	i
COC(=O)NC(=S)Nc1ccc(Oc2ccc(Cl)cc2Cl)c(Cl)c1	i	126	i	i	i
Cc1cc(NC(c2ccc(Cl)cc2)c2ccc3cccnc3c2O)no1 (configuration not stated)	i	i	169	-93	i
Cc1ccc(NC(=O)CCc2ccc(S(=O)(=O)NC3CCCCC3)cc2)cc1	i	i	i	i	+
CCOC(=O)CN1CC23C=CC(O2)C(C(=O)NC2CCCCC2)C3C1=O (configuration not stated)	i	108	i	i	i
C=CCOc1ccc(/C(CC)=N/O)cc1OC	i	117	i	i	i
C=C(C)C(=O)OCCCCCCOc1ccc(C(=O)O)cc1	i	97	i	i	i
C[C@@H]1CN([C@H](C)CO)C(=O)c2cc(NS(=O)(=O)c3ccc(Cl)cc3)ccc2O[C@@H]1CN(C)C(=O)Nc1ccccc1	i	82	nt	nt	nt
C[C@@H]1CN([C@@H](C)CO)C(=O)c2cccc(NC(=O)c3nc4ccccc4s3)c2O[C@H]1CN(C)Cc1ccc(C(=O)Nc2ccccc2N)cc1	i	101	nt	nt	nt
COc1cc(/C=N/NC(=O)c2ccc(CN3C(=O)c4cccc5cccc3c45)cc2)cc(OC)c1O	i	87.3	i	i	i
CCN(CC)S(=O)(=O)c1ccc(N/N=C(\C)c2ccc(OC)cc2O)nc1	i	i	9.6	i	i
CC(C)C(=O)N1CCN(c2nc(-c3ccccc3)c3c(c2C#N)CCCC3)CC1	i	i	i	i	+
O=C(CCc1ccc(S(=O)(=O)NC2CCCCC2)cc1)Nc1ccccc1	i	i	i	i	i
CCOC(=O)[C@@H]1[C@H]2COc3ccc(Br)cc3[C@@H]2N2C(=O)N(c3cccc(Cl)c3)C(=O)[C@@]12C	i	i	nt	nt	nt
COc1ccc(S(=O)(=O)Nc2ccc3c(c2)C(=O)N([C@@H](C)CO)C[C@@H](C)[C@H](CN(C)C(=O)c2ccccc2)OCCCC[C@@H](C)O3)cc1	nt	113	nt	nt	nt
CCCNC(=O)N1[C@@H]2Cn3c(ccc(-c4cccc(OC)c4)c3=O)[C@H]1[C@@H](C(=O)NCC)[C@@H]2CO	nt	i	nt	nt	nt
O=c1c(-c2ccccc2)coc2c(CN3CCCC3)c(O)ccc12	i	i	i	i	+
O=C(CN1C(=O)CCC1=O)NCC12CC3CC(CC(C3)C1)C2	i	95.9	i	i	i
CC1SC(=NC(=O)c2ccncc2)NC1=O (configuration not stated)	nt	nt	932.4	i	i
CCC(=O)Nc1ccc2c(c1)C(=O)N(C)C[C@@H](OC)[C@@H](C)CN(C(=O)CN1CCOCC1)[C@@H](C)CO2	i	i	nt	nt	nt
COc1ccc(NC(=O)N(C)C[C@@H]2Oc3ccc(NS(=O)(=O)c4c(C)noc4C)cc3C(=O)N([C@@H](C)CO)C[C@@H]2C)cc1	i	i	nt	nt	nt
CC(C)CC#Cc1ccc2c(c1)O[C@@H](CN(C)Cc1ccccn1)[C@H](C)CN([C@H](C)CO)S2(=O)=O	i	i	nt	nt	nt
O=C(Nc1ccc(S(=O)(=O)NC2=NCCCCC2)cc1)c1ccc([N+](=O)[O-])s1	i	86	i	i	i
